Results from the supplement of paper PMC3334620.
Whole data set: some 33,000 sequences, median “E-score (-0.5 to 0.5)” near -0.012, cut for the highest 2% near 0.27. For the sample, the highest values were picked, then their nearest neighbours and some sequences at random.

Target: T1, Vhr1 (UniProt P40522)
T1 sequence: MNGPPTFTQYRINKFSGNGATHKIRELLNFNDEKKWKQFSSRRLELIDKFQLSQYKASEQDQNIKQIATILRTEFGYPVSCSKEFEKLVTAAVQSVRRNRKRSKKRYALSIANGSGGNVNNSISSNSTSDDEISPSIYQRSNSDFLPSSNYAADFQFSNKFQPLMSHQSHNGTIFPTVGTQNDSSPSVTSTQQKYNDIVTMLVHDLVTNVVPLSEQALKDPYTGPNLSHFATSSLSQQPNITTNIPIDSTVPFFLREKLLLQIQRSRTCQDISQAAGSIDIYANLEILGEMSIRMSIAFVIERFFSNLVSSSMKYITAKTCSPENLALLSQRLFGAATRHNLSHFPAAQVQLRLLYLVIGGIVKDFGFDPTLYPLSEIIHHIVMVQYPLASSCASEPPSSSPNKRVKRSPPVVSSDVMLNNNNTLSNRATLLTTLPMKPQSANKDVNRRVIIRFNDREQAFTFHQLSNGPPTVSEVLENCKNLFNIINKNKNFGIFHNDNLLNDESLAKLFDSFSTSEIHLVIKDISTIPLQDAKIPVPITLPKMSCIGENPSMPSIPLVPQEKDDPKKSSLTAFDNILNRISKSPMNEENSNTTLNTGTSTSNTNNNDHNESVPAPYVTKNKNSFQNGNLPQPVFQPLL
Assay: PBM E-score (8-mer binding enrichment) (E-score (-0.5 to 0.5)); higher = stronger / more preferred TF binding
Details: protein concentration: 200 nM; construct: GST-full length
Procedure, shortened: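 Masliner-normalised scans of fluorescent anti-GST signal were the basis for scoring. That signal came from GST-tagged yeast transcription factors applied at about 100-200 nM to double-stranded universal all-10-mer Agilent arrays on fresh or once-stripped slides. Each ungapped eight-base word, pooled with its reverse complement, received an E-score from the Universal PBM Analysis Suite.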

Sequence | PBM E-score
ACGATTCA | 0.112
AATTAATA | 0.102
CAGACTCG | 0.0994
CTATCATA | 0.164
CGAAACCC | -0.0543
GGCCATAC | 0.0276
GCGTGTGA | 0.104
CCCAACCC | 0.118
CGGTCGAC | 0.0782
ATTGAAGC | -0.163
AGCTAAAG | -0.21
ATGTGGTG | 0.227
CCGTCACC | -0.114
ATGATTCA | 0.443
TACGAAGA | -0.0938
ACTACACG | 0.221
AGCATCAG | 0.0568
ACACACAT | 0.275
ACATTGAC | 0.0886
CGAGTCAC | 0.467
CGACTGTC | 0.102
GTAATCAC | 0.198

Sequence | PBM E-score
GTGAATAA | 0.16
CAGTCGGC | 0.0497
AACTATAC | 0.114
GGCTGCCA | 0.181
TATAGGAA | 0.0238
CCCGCCGC | 0.36
CAGAGAGG | -0.086
TGAGTCCA | 0.3
ACCACCCA | 0.192
ATGAAGTG | -0.149
TCATAACA | 0.272
CAGTTACG | -0.125
ACGGTCAT | 0.156
GGAAACGA | 0.0811
TAGTCATA | 0.356
CGGGAGAC | -0.0366
TAATCACA | 0.222
AATCACAG | 0.27
CCGTTACG | -0.0486
TCACCCCA | 0.305
ACTATCAT | 0.251
CCTCGGCC | 0.00422

Sequence | PBM E-score
AGATGGGG | -0.00259
GAACAATC | -0.0437
TCCCACCA | -0.112
ACTTTGAG | 0.0115
ATCCGGAC | -0.192
GAGTCGGA | 0.416
CTGGCTCA | 0.28
TAGCGCAA | -0.0984
ACTGTAGA | 0.0811
ACTCGCGG | 0.209
ACCCGCGC | 0.342
CGACTAAA | 0.0758
GAAGTCAC | 0.269
AGTCGGCG | 0.293
AATCACCA | 0.33
TATACCCA | 0.0126
ACCTGGAC | 0.0512
GGTGCAAC | -0.183
AGGGTTGC | -0.068
AACTGGCT | -0.204
AGTCACGA | 0.411
AGTCATTA | 0.368

Sequence | PBM E-score
GCTCTCAA | -0.0323
CTTGCAAC | 0.0737
ACTCACCC | 0.391
AGATCCCG | 0.297
GGCAAGCA | -0.224
GTAGGTAA | -0.114
CGTGACTA | 0.419
CCCTCTAC | -0.113
AGGCTACA | 0.0844
ACTACTAC | 0.232
AATAGTCT | -0.0519
ACACCTGC | 0.0726
CCCGCCGA | 0.00185
ACCTCGAC | -0.00505
GCCACTCC | 0.205
CTGACTGA | 0.13
CAGTCAAA | -0.0678
AACTAGAA | -0.115
AAGTCAAC | -0.00442
AGTAGGCA | 0.154
